A short description of assay [1]: qHTS assay to identify small molecule agonists of the constitutive androstane receptor (CAR) signaling pathway - cell viability counter screen (AID 1224836). Also: % is scaled to controls: 0 for no effect and ±100 for the full control effect; nearly all actives have a fitted effect of over 45% in size. The gist of the method: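 Fluorescence from CellTiter-Fluor indicates live cells after 23 h exposure. The human hepatoma line expresses hCAR and a CYP2B6-2.2kb reporter. Incubation medium contains 0.75 uM PK11195 (final).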

Assay [2] in a line: qHTS assay to identify small molecule antagonists of the constitutive androstane receptor (CAR) signaling pathway - cell viability counter screen (AID 1224837). Also: % is scaled to controls: 0 for no effect and ±100 for the full control effect; nearly all actives have a fitted effect of over 45% in size. A digest of the protocol:
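Using CellTiter-Fluor, viability is scored in HepG2 cells stably carrying hCAR and a 2.2kb CYP2B6 reporter after 23 hr compound exposure across 15 concentrations, with CITCO present at 50 nM.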

In assay [3] the target is Nuclear receptor subfamily 1 group I member 3 (Homo sapiens) (UniProt Q14994). Put plainly: qHTS assay to identify small molecule antagonists of the constitutive androstane receptor (CAR) signaling pathway (AID 1224838).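 Also: HepG2 cells stably expressing hCAR with CYP2B6 luciferase reporter stimulated by CITCO; nearly all actives have a fitted effect of over 40% in size.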 Also: potency is read from the fitted curve at half-maximal effect. A digest of the protocol:
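Reporter luminescence was quantified after 24 h exposure of hCAR/CYP2B6-2.2kb double-stable HepG2 cells to compounds at 15 concentrations in the presence of 50 nM CITCO final.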

Assay [4] has the same target. Put plainly: qHTS assay to identify small molecule agonists of the constitutive androstane receptor (CAR) signaling pathway (AID 1224839). Also: nearly all actives have a fitted effect of over 15% in size. Also: potency is read from the fitted curve at half-maximal effect.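 As to activation: HepG2 cells stably carrying human CAR and a CYP2B6 luciferase reporter; % is scaled to controls: 0 for no effect and ±100 for the full control effect.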 A digest of the protocol:
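Stable hCAR/CYP2B6-2.2kb HepG2 line in DMEM with 10% FBS; compounds (15 concentrations) and 0.75 uM PK11195 final, 24 h at 37 C/5% CO2, then ONE-Glo luminescence after 30 min.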

A short description of assay [5]: qHTS assay to identify small molecule antagonists of the estrogen related receptor signaling pathway with the pleiotropic PPARgamma coactivator (PGC) from Tox21 10K library - cell viability counter screen (AID 1224840; active = well fitted cell-killing curve with a large enough effect in the repeat runs, not every such curve was filed as active; also: % is scaled to controls: 0 for no effect and ±100 for the full control effect; nearly all actives have a fitted effect of over 40% in size). The gist of the method:
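Here the PGC/ERR cells serve as a cytotoxicity control: they are exposed to compounds for 17.5 hours at 37 C, and live-cell signal is quantified using CellTiter-Fluor fluorescence.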

The target in assay [6] is Thyrotropin receptor (Homo sapiens) (UniProt P16473). Kind of assay: qHTS assay to identify small molecule agonists of the thyroid stimulating hormone receptor (TSHR) signaling pathway (AID 1224843; calls by dose curve; also: % is scaled to controls: 0 for no effect and ±100 for the full control effect; nearly all actives have a fitted effect of over 45% in size). A digest of the protocol: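 Cell line HEK293 with TSHR; density 800/well. Exposure 30 min RT. Readout HTRF cAMP (cAMP-d2/anti-cAMP-cryptate), 1 h RT before reading.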
Assay [7] can be described thus: qHTS assay to identify small molecule agonists of H2AX - cell viability counter screen (AID 1224847; calls by dose curve; also: top concentration of the series differs between compounds; % is scaled to controls: 0 for no effect and ±100 for the full control effect; nearly all actives have a fitted effect of over 30% in size). The gist of the method: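 Viability of CHO-K1 (wild type) cells after 3 hr compound exposure was measured by CellTiter-Glo luminescence.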
Assay [8] in a line: qHTS RealTime-Glo MT Cell Viability Assay in HepG2 cells - 24 hour (AID 1224867). Also: % is scaled to controls: 0 for no effect and ±100 for the full control effect; nearly all actives have a fitted effect of over 50% in size. The gist of the method:
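HepG2 suspension premixed with RealTime-Glo reagents is plated at 600 cells per well and left 5 h at 37 C/5% CO2. Compounds in DMSO then go in, and bioluminescence reflecting viable cell number is recorded over 40 h.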

A short description of assay [9]: A CellTox Green Cytotoxicity Assay to monitor cytotoxicity in HEK293 cells - 0 hour (AID 1224869). Also: % is scaled to controls: 0 for no effect and ±100 for the full control effect; nearly all actives have a fitted effect of over 50% in size. A digest of the protocol:
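Seeding of HEK293 cells together with cytotoxicity dye preceded a 5 h incubation at 37 C/5% CO2. Test compounds in DMSO were then added and fluorescence monitored across 40 h.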

Assay [10] can be described thus: qHTS RealTime-Glo MT Cell Viability Assay in HepG2 cells - 40 hour (AID 1224870). Also: % is scaled to controls: 0 for no effect and ±100 for the full control effect; nearly all actives have a fitted effect of over 50% in size. A digest of the protocol: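 HepG2 cells mixed with RealTime-Glo MT reagents (NanoLuc plus cell-permeant prosubstrate) were seeded at 600 cells/well, incubated 5 h at 37 C/5% CO2, then pinned with compounds in DMSO; nonlytic luminescence tracked viability during 40 h treatment.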
Assay [11] can be described thus: qHTS assay to identify small molecule agonists of the estrogen related receptor signaling pathway with the pleiotropic PPARgamma coactivator (PGC) from Tox21 10K library (AID 1224842). Also: % is scaled to controls: 0 for no effect and ±100 for the full control effect; nearly all actives have a fitted effect of over 15% in size. A digest of the protocol:
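PGC/ERR reporter cells (NTP line) were seeded 2,000 per well, rested 6 h at 37 C/5% CO2, then pin-dosed with compounds in DMSO for 18 h at 37 C; luciferase read by One-Glo luminescence after 30 min at room temperature.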

The nature of assay [12]: qHTS assay to identify small molecule agonists of the hypoxia (HIF-1) signaling pathway - cell viability counter screen (AID 1224844; calls by dose curve; also: nearly all actives have a fitted effect of over 50% in size; also: potency is read from the fitted curve at half-maximal effect). The gist of the method:
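Multiplexed with the HRE beta-lactamase assay, this viability read used CellTiter-Glo luminescence (30 min, RT) on HRE-bla ME-180 cells treated 17 hrs with compounds in 0.5% dialyzed FBS medium.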

Assay [13] in a line: qHTS assay to identify small molecule agonists of the hypoxia (HIF-1) signaling pathway (AID 1224846; active = well fitted activation curve with a large enough effect in the signal ratio in the repeat runs, not every such curve was filed as active; the % refers to the signal ratio; also: % is scaled to controls: 0 for no effect and ±100 for the full control effect). A digest of the protocol:
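Hypoxia-pathway activation was scored as increased beta-lactamase from an HRE-controlled reporter in ME-180 cells; plated at 2,000 cells per well with 0.5% dialyzed FBS, they were exposed 17 hrs to compounds and then given CCF4-AM.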

The nature of assay [14]: qHTS assay to identify small molecule antagonists of the estrogen related receptor (ERR) signaling pathway from Tox21 library (AID 1224848). Also: nearly all actives have a fitted effect of over 50% in size. Also: potency is read from the fitted curve at half-maximal effect. A digest of the protocol: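 Screening used an ERR reporter line supplied by NTP, exposed for 18 h at 37 C to library compounds delivered in DMSO. Signal was luciferase luminescence developed with ONE-Glo at room temperature for 30 min.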

The nature of assay [15]: qHTS assay to identify small molecule agonists of the estrogen related receptor (ERR) signaling pathway from Tox21 library (AID 1224849; calls by dose curve; also: % is scaled to controls: 0 for no effect and ±100 for the full control effect; nearly all actives have a fitted effect of over 15% in size). Conditions: ERR reporter cell line, ONE-Glo luciferase, 18 h; at 92.4 µM (top of the series) unless noted. A digest of the protocol:
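Six hours post-seeding at 37 C/5% CO2, ERR cells receive DMSO-solubilised compounds; after 18 h at 37 C, ONE-Glo reagent is applied and luminescence recorded.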

In assay [16] the target is Luciferin 4-monooxygenase (Photinus pyralis) (UniProt P08659). Put plainly: qHTS assay to identify small molecule inhibitors of firefly luciferase (AID 1224835). Also: % is scaled to controls: 0 for no effect and ±100 for the full control effect; nearly all actives have a fitted effect of over 25% in size. A digest of the protocol:
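Quantitative HTS format; KM concentrations of both substrates. Purified P. pyralis FLuc activity quantified from luminescence images.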

The nature of assay [17]: qHTS assay to identify small molecule antagonists of the estrogen related receptor signaling pathway with the pleiotropic PPARgamma coactivator (PGC) from Tox21 10K library (AID 1224841; call rule not given here). A digest of the protocol:
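Each well held 2,000 PGC/ERR cells, pre-incubated six hours (37 C, 5% CO2). Test substances in DMSO were added by pin tool and left for 18 h at 37 C before luciferase detection by One-Glo.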

Assay [18] is described as follows: qHTS RealTime-Glo MT Cell Viability Assay in HEK293 cells - 32 hour (AID 1224868). Also: nearly all actives have a fitted effect of over 50% in size. Also: potency is read from the fitted curve at half-maximal effect. A digest of the protocol:
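Reads taken at 0, 8, 16, 24, 32 and 40 h from the same wells. HEK293 cells (600/well) carried RealTime-Glo reagents from seeding, with compound added after a 5 h settle at 37 C.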

Assay [19] can be described thus: qHTS assay to identify small molecule agonists of H2AX (AID 1224845; active = well fitted activation curve with a large enough effect in the signal ratio in the repeat runs, not every such curve was filed as active; the % refers to the signal ratio; also: potency is read from the fitted curve at half-maximal effect). The gist of the method:
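Wild-type CHO-K1 cells plated overnight, then exposed 3 hr at 37C to compounds at 15 concentrations (0.76% DMSO). Lysed, then HTRF anti-pH2AX(S139)-cryptate/anti-H2AX-d2 detection after 24 hr at room temperature; emissions 665 and 620 nm.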

Values without a mark were called inactive. Inconclusive results are not listed. Active and inactive are the calls of the source. Unless noted, calls follow the shape of the dose curve; as a rule, active = well fitted curve in the direction sought with a large enough effect in the repeat runs; inconclusive = weak or mixed curves; inactive = no such curve, though single readings can be large; an effect the other way counts as inactive or inconclusive.

Chain of Thyrotropin receptor (Homo sapiens) (P16473 whole entry, looked up): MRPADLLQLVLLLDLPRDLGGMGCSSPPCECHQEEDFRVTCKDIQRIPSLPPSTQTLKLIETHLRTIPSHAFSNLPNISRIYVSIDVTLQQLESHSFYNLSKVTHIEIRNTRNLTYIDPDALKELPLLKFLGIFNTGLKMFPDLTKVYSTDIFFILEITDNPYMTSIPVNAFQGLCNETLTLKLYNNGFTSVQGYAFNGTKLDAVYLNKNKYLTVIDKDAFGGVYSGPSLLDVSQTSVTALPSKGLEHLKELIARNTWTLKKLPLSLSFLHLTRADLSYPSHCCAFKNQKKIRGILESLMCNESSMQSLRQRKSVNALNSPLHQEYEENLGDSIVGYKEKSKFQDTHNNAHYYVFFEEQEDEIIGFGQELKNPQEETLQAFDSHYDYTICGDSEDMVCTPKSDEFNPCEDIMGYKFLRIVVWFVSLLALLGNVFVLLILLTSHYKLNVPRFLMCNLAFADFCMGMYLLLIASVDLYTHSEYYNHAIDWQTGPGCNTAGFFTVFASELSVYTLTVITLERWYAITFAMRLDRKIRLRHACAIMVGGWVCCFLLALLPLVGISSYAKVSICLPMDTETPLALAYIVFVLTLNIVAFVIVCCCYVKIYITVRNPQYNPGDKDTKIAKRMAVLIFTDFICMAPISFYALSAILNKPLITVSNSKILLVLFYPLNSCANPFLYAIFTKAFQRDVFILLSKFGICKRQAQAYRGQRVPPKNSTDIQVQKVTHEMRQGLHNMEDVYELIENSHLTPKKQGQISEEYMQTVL
Chain of Nuclear receptor subfamily 1 group I member 3 (Homo sapiens) (Q14994 whole entry, looked up): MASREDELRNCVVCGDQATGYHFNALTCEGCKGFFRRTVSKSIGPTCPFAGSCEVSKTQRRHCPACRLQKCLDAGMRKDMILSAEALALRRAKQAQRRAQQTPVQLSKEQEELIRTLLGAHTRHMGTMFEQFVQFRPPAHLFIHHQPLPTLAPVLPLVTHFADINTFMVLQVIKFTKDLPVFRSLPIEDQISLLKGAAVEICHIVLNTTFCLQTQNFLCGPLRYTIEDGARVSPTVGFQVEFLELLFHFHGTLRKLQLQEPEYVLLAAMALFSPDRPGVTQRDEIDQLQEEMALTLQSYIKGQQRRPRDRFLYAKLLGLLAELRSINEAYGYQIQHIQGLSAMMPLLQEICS
Chain of Luciferin 4-monooxygenase (Photinus pyralis) (P08659 whole entry, looked up): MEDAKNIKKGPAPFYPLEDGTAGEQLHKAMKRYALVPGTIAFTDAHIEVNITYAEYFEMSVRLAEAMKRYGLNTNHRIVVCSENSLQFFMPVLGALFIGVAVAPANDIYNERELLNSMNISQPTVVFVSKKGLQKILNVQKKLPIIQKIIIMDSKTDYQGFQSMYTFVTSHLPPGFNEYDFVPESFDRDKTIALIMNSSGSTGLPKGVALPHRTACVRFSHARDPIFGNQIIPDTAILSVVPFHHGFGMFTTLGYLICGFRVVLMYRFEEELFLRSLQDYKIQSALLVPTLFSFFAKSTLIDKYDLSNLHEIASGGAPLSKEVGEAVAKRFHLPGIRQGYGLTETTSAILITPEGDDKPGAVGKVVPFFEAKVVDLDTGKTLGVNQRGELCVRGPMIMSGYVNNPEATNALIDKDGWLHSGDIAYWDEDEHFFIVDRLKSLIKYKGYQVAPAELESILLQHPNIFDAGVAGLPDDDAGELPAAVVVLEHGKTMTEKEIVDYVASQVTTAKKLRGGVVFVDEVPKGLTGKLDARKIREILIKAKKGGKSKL

With `N#C/C=C/C#N`, the Potency entry in assay [1], in [2], in [3], in assay [5], in [6] and in [7] was “inactive” each time. In addition, the Potency entry in assay [8], in [9] and in assay [10] was “inactive” throughout. Besides, in assay [4], the Potency is 64 µM (active).

Consider `Nc1ccc(Sc2ccc(N)cc2)cc1`, for which the Potency entry in assay [1], in assay [2], in assay [3], in assay [5], in [11] and in assay [6] was “inactive” throughout. Moreover, the Potency result in [12], in assay [14], in assay [8] and in [9] was “inactive” each time. For the same compound, in [4], the Potency is 34.4 µM (active). Moreover, in assay [13], the result was inactive. Besides, in assay [15], the activity change, positive = activation is 9.92%.

On to `CC(C)(C)C(O)C(Oc1ccc(-c2ccccc2)cc1)n1cncn1` (centres undefined), for which the Potency result in assay [16], in [1], in assay [3], in assay [5], in [11] and in assay [8] was “inactive” throughout. In addition, the Potency result in assay [9] was “inactive”. The Potency in assay [17] is 54.5 µM (active); in assay [12], 54.9 µM (active); in assay [14], 27.3 µM (active); in [18] it was 24.5 µM (active). For the same compound, the activity change, positive = activation in [15] was -60.3%.

With `CC(=O)OC1(c2ccccc2)CCN(CCc2ccccc2)CC1`, the Potency entry in assay [16], in assay [4], in assay [5], in assay [6], in assay [12] and in assay [8] was “inactive” in each case. Also, the Potency result in assay [10] is “inactive”. The Potency in assay [3] was 8.84 µM (active). In assay [13], the call was inactive.

`CC1CCC(C(C)C)C(OC(=O)c2ccccc2N)C1` (centres undefined): the Potency entry in assay [1], in assay [2], in assay [3], in [11], in assay [6] and in assay [8] was “inactive” each time. Also, the Potency entry in [9] and in assay [10] was “inactive” in each case. Further, the Potency was 38.4 µM (active) in assay [12], 88.5 µM (active) in assay [19], 53.7 µM (active) in assay [14] and 38.4 µM (active) in [18].

For `COC(=O)N(C(=O)N1COC2(C(=O)OC)Cc3cc(Cl)ccc3C2=N1)c1ccc(OC(F)(F)F)cc1` (centres undefined), the Potency entry in assay [1], in assay [2], in assay [5], in assay [11], in [6] and in assay [19] was “inactive” throughout. The Potency result in assay [8], in assay [18], in assay [9] and in [10] was “inactive” in each case. Besides, the Potency in [17] is 23.7 µM (active); in assay [14], 11.9 µM (active). Also, the activity change, positive = activation in assay [15] is -49.3% [at 42.5 µM].

The values are drawn from PubChem BioAssay (Tox21).
